Active and inactive are the calls of the source.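 How the source made its calls: active means compounds whose cell count with miR-34 switched on is under 0.7 times the count with it off; inactive means the rest.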

One assay in a line: viability loss with induced miR-34 in A549 – imaging, A549 dox-inducible miR-34, nuclei and caspase counts, primary screen (AID 1347080). Further: test concentration not given here. The settings on record: A549 miR-34 inducible, Hoechst nuclei count, 48 h; stronger effect = lower value; cell number ratio, induced over uninduced.
Turning to `O=C1C(c2ccccc2)N(c2ccc(Br)cc2)C(=O)N1c1ccc(Br)cc1` (stereo not given), the fold change is 0.936 (inactive).

For the molecule `CC(CN1CCC(n2c(=O)[nH]c3cc(Cl)ccc32)CC1)NC(=O)c1ccc2ccccc2c1` (stereo not given), the fold change was 1.08 (inactive).

As for `CCCCC[C@H](O)/C=C/[C@@H]1[C@H](CCCCCCC(=O)O)[C@@H](O)C[C@H]1O`, the fold change is 0.957 (inactive).

As for `NC(=O)c1cccc(-c2cccc(OC(=O)NCCCCCCc3ccccc3)c2)c1`, the fold change was 0.904 (inactive).

`O=C(O)CCCCCC[C@H]1C(=O)C[C@@H](O)[C@@H]1/C=C/[C@@H](O)Cc1ccccc1`: the fold change was 1.03 (inactive).

With `CN(C)C(=O)CCSC(SCCC(=O)O)c1cccc(/C=C/c2ccc3ccc(Cl)cc3n2)c1` (stereo not given), the fold change was 1 (inactive).

`CCCCC/C=C/C=C1/C=CC(=O)[C@@H]1C/C=C\CCCC(=O)O`: the fold change was 0.952 (inactive).

Turning to `O=C(O)CCC/C=C\C[C@H]1C(=O)C[C@@H](O)[C@@H]1/C=C/[C@@H](O)Cc1ccccc1`, the fold change is 0.985 (inactive).

`CCCCC[C@H](O)/C=C/[C@@H]1[C@@H](CCCCCCC(=O)O)[C@H](O)C[C@@H]1O`: the fold change is 0.98 (inactive).

With `CCCCCCCCCCCCCCCC(=O)OC[C@H](COP(=O)([O-])OCC[N+](C)(C)C)OC(=O)CCCC(=O)/C=C/C(=O)O`, the fold change was 1 (inactive).

Staying with this assay, now noted: A549 miR-34 inducible, Hoechst nuclei count, 48 h; measured here: relative caspase fold change +Dox/-Dox.
As for `O=C(O)CCC/C=C\CC1C(=O)C[C@@H](O)[C@@H]1/C=C/[C@@H](O)COc1ccccc1` (stereo not given in full), the fold change came out at 1.75.

For the molecule `CCCCCCCCCSCCCCCCCC(=O)O`, the fold change turned out to be 0.653.

Take `CCCCC[C@H](O)/C=C/[C@H]1[C@H](O)CC(=O)[C@H]1C/C=C\CCCC(=O)OC(C)C`: the fold change was 1.45.

As for `NC(=Nc1ccc(F)cc1)NO`, the fold change is 1.07.

With `OC[C@H]1O[C@H](O[C@H]2[C@H](O)[C@@H](O)[C@H](O)O[C@@H]2CO)[C@H](O)[C@@H](O)[C@@H]1O`, the fold change was 0.551.

Turning to `COc1ccc(/C=C/c2ccccc2F)cc1`, the fold change was determined as 1.67.

As for `CCCOCCCCCCCCCC(=O)O`, the fold change turned out to be 1.03.

With `Cn1c([N+](=O)[O-])cc[n+]1C`, the fold change was 0.659.

As to `CC\C=C/C=C/C=C/C=C\CCCCCCCC(=O)O`, the fold change was determined as 0.385.

As to `CC(C)(C)OC(=O)Nc1cccc2[nH]ccc12`, the fold change is 0.676.

Consider `C[C@]12CC[C@@H]3c4cc(O)c(O)cc4CC[C@H]3[C@@H]1CC[C@@H]2O`, for which the fold change stood at 2.78.

With `CC(C)(C)C(=O)Nc1ccccc1`, the fold change is 1.18.

As for `O=C(O)CCCCCCCCCCCNC(=O)NC12CC3CC(CC(C3)C1)C2`, the fold change turned out to be 0.546.

Regarding `CCCCC/C=C\C/C=C\C/C=C\C/C=C\CCCC(=O)Oc1ccc2ccc(=O)oc2c1`, the fold change worked out at 0.946.

As for `CCCCCNC1=C(c2cn(C)c3ccccc23)C(=O)N(C)C1=O`, the fold change was 1.69.

On to `CCCCC[C@H](O)/C=C/[C@H]1OC(O)C[C@H](O)[C@@H]1CCCCCCC(=O)O` (stereo not given in full), for which the fold change was found to be 1.26.

For `CCCCCCCCCCCCCCCNC(=O)C1CCCCC1`, the fold change turned out to be 0.274.

On to `C[C@@H](O)CCC[C@@H](O)/C=C/[C@@H]1[C@@H](CCCCCCC(=O)O)[C@@H](O)C[C@H]1O`, for which the fold change stood at 1.31.

For the molecule `CCCCC[C@H](O)/C=C/[C@@H]1c2cc(CCCCC(=O)O)n(-c3ccccc3)c2C[C@H]1O`, the fold change was determined as 1.14.

In the case of `CCCCCCCCCC(=O)N[C@@H](CN1CCOCC1)[C@@H](O)c1ccccc1`, the fold change amounted to 0.927.

Turning to `CCCCCCCCCCCCCCCCOC[C@H](COP(=O)([O-])OCC[N+](C)(C)C)SC(C)=O`, the fold change came to 0.945.

For `CCCCC/C=C\C/C=C\C/C=C\CCCCCCC(=O)OCC`, the fold change was 0.794.

Take `CCCCC[C@H](O)/C=C/[C@@H]1[C@@H](CCCCCCCO)[C@@H](O)C[C@H]1O`: the fold change worked out at 1.15.

As to `CCCCCCCCCCCC(=O)O`, the fold change came to 1.12.

In the case of `N#Cc1cc2c(OCC(O)CN3CCN(C(c4ccccc4)c4ccccc4)CC3)cccc2[nH]1` (stereo not given), the fold change worked out at 1.38.

Turning to `CCCCCC/C=C/C=C\CCCCCCCC(=O)O`, the fold change worked out at 0.691.

As for `CC/C=C\C/C=C\C/C=C\CCCCCCCC(=O)NCCO`, the fold change is 0.865.

For `CC(C)OC(=O)CCC/C=C\C[C@@H]1[C@@H](/C=C/[C@H](O)CCc2ccccc2)[C@H](O)C[C@@H]1O`, the fold change stood at 1.74.

As for `CCCCC/C=C\C/C=C\CCCCCCCC(=O)O[C@H](COC(=O)CCCCCCCCCCCCCCC)COP(=O)(O)OCCN`, the fold change was 0.779.

`COc1ccc2cc(C(C#N)OC(=O)CC3OC3c3ccccc3)ccc2c1` (stereo not given): the fold change came to 0.7.

With `O=C1C(c2ccccc2)N(c2ccc(Br)cc2)C(=O)N1c1ccc(Br)cc1` (stereo not given), the fold change was 0.667.

On to `CC(CN1CCC(n2c(=O)[nH]c3cc(Cl)ccc32)CC1)NC(=O)c1ccc2ccccc2c1` (stereo not given), for which the fold change was determined as 1.2.

As to `CCCCC[C@H](O)/C=C/[C@@H]1[C@H](CCCCCCC(=O)O)[C@@H](O)C[C@H]1O`, the fold change is 1.43.

As to `NC(=O)c1cccc(-c2cccc(OC(=O)NCCCCCCc3ccccc3)c2)c1`, the fold change worked out at 0.743.

Turning to `O=C(O)CCCCCC[C@H]1C(=O)C[C@@H](O)[C@@H]1/C=C/[C@@H](O)Cc1ccccc1`, the fold change turned out to be 1.38.

`CN(C)C(=O)CCSC(SCCC(=O)O)c1cccc(/C=C/c2ccc3ccc(Cl)cc3n2)c1` (stereo not given): the fold change came out at 1.76.

Regarding `CCCCC/C=C/C=C1/C=CC(=O)[C@@H]1C/C=C\CCCC(=O)O`, the fold change was 1.85.

As to `O=C(O)CCC/C=C\C[C@H]1C(=O)C[C@@H](O)[C@@H]1/C=C/[C@@H](O)Cc1ccccc1`, the fold change is 1.05.

`CCCCC[C@H](O)/C=C/[C@@H]1[C@@H](CCCCCCC(=O)O)[C@H](O)C[C@@H]1O`: the fold change was found to be 1.16.

For `CCCCCCCCCCCCCCCC(=O)OC[C@H](COP(=O)([O-])OCC[N+](C)(C)C)OC(=O)CCCC(=O)/C=C/C(=O)O`, the fold change was found to be 0.771.

These data come from PubChem BioAssay.
